# Screens (PubChem)
# WRN helicase inh = WRN helicase (human) inhibition. Q14191. WRN helicase unwinding, fluorescent forked duplex, kinetic. 0.46% of 360,000 active. AID 651768. Potency, µM (titrated, usually from 114 µM), without a hit: top-dose activity change, negative = inhibition, actives largely listed as inhibitors; note: potency is the fitted concentration of half-maximal effect; % is set by controls: 0 for no effect and ±100 for the full control effect; nearly all actives have a fitted effect of over 55% in size
#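 Kinetic red-fluorescence monitoring (525/598 nm) tracks WRN helicase activity after 100 nM fluorophore-quencher forked duplex and 2 mM ATP are added to 20 nM enzyme pretreated 15 min at room temperature with compound.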
# Pol kappa inh-1 = inhibitors of human DNA polymerase kappa. Q9UBT6. purified Pol kappa, fluorescent DNA synthesis assay, 10 min. Potency, µM (top dose mostly 107 µM), without a hit: at the top dose activity, negative = inhibition, usual class: inhibitors. 0.53% of 400,000 active. AID 588579; note: potency is the fitted concentration of half-maximal effect; % is set by controls: 0 for no effect and ±100 for the full control effect
# Target sequence (Q9UBT6 whole entry, looked up): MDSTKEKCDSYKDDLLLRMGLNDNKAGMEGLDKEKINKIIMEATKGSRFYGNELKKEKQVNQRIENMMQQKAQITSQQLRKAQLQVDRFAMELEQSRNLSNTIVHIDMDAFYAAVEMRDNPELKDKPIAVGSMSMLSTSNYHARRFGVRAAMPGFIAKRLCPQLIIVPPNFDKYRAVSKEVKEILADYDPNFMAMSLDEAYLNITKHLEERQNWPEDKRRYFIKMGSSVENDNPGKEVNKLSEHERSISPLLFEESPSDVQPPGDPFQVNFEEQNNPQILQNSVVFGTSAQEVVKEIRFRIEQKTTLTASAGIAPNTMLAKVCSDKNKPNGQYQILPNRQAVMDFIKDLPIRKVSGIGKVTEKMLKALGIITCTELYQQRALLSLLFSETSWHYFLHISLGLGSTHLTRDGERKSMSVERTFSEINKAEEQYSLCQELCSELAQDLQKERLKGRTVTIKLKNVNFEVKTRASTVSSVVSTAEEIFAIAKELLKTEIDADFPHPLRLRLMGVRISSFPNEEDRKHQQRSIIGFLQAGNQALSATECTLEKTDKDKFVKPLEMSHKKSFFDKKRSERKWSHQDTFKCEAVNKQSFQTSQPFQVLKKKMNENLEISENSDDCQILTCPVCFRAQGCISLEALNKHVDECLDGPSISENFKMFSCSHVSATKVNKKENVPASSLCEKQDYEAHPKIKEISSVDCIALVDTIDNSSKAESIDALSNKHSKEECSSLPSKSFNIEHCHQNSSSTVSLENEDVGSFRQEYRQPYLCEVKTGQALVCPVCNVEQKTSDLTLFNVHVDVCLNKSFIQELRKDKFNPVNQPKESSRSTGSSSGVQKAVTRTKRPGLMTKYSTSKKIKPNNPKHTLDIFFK
#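 Here, compound and 10 nM enzyme are combined for 15 min at room temperature; adding 50 nM substrate (final) starts DNA synthesis, tracked by fluorescence at 0 and 10 min against buffer-only wells.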
# Pol beta inh-1 = inhibitors of human DNA polymerase beta. P06746. Pol beta primer extension/strand displacement, fluorescence kinetic. Potency, µM (series often up to 114 µM), inactives show at the top dose activity change, negative = inhibition, usual class: inhibitors. 1.3% of 340,000 active; note: potency is the fitted concentration of half-maximal effect; % is set by controls: 0 for no effect and ±100 for the full control effect
#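 10 nM enzyme + cpd, 15 min RT; start with substrate 50 nM final; read 0 min and after 10 min RT. Corrected, normalized data; 4-parameter Hill curve fit.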
# Pol iota inh = inhibitors of human DNA polymerase iota. Q9UNA4. Pol iota fluorescent replication assay, 10 min. Potency, µM (doses to about 115 µM), inactives show at the top dose activity, negative = inhibition, most hits filed as inhibitors. 1% of 390,000 active. AID 588590; note: potency is the fitted concentration of half-maximal effect
#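 Pol iota at 10 nM preincubated 15 min with compounds at room temperature; reaction started with fluorescent substrate, 50 nM final. Fluorescence read kinetically at 0 and 10 min; buffer-only wells as negative control.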
# Pol eta inh-1 = DNA polymerase eta (human) inhibition; 1.2% of 390,000 active; Q9Y253; Potency, µM (top dose mostly 114 µM), inactives show at the highest dose activity change, negative = inhibition, usual class: inhibitors; recombinant Pol eta, fluorescent DNA replication assay; note: potency is the fitted concentration of half-maximal effect; % is set by controls: 0 for no effect and ±100 for the full control effect
#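 Pol eta at 10 nM preincubated with compounds 15 min at room temperature; reaction started with fluorescent substrate (50 nM final) and read kinetically at 0 and 10 min.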
# PI5P4Ka inh = PI5P4K alpha (human) kinase inhibition | PI5P4Kalpha enzyme, ADP-Glo luminescence, 60 min; hits give low values | max response, % | 1.2% of 330,000 active; active = max response of -50% or lower; inconclusive = between -30% and -50%; inactive = -30% or higher; note: value at the top dose of about 77 µM; % is set by controls: 0 for no effect and ±100 for the full control effect
#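 qHTS, 1536-well: enzyme/substrate mix, compound by pin tool, 5 microM ATP final; RT 60 min; ADP-Glo reagents 1 (45 min) then 2 (30 min); luminescence.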
# Pol beta inh-2 = Inhibitors of human DNA polymerase beta, hit validation. shares compounds with Pol beta inh-1. Pol beta primer extension/strand displacement, fluorescence kinetic. Potency, µM, actives largely listed as inhibitors. 87% of 250 active; calls by dose curve; note: potency is the fitted concentration of half-maximal effect
# Klenow counter = counter-screen for DNA polymerase beta inhibitors: Klenow fragment inhibition | shares compounds with Pol beta inh-1 | Klenow exo- polymerase counter-screen, fluorescent DNA substrate | activity change, negative = inhibition, % at 57.1 µM | 250 tested, under 10 active | AID 540300
# HIV RT counter = inhibits HIV-1 reverse transcriptase in counter-screen. shares compounds with Pol beta inh-1. HIV-1 RT polymerase activity, counter-screen. activity % (negative = inhibition, positive = activation), % at 57.1 µM. 250 tested, under 10 active
# POLB valid = validation of human DNA polymerase beta inhibitors. shares compounds with Pol beta inh-1. radiolabeled primer extension gel assay, phosphorimager. inhibition, % at 10 µM. 91% of 110 active;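 active = inhibition at 10 µM of 30% or more; inconclusive = no clear call, values can overlap the other calls; inactive = inhibition at 10 µM under 30%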
# BAZ2B confirm = confirmation of human BAZ2B bromodomain inhibitors; 100% of 25 active; shares compounds with Pol kappa inh-1; AlphaScreen BAZ2B / biotin-H3K14Ac peptide displacement; Potency, µM, most hits filed as inhibitors; calls by dose curve
# BAZ2B bead ctr = counter-screen for BAZ2B inhibitors: AlphaScreen signal interference; shares compounds with Pol kappa inh-1; AlphaScreen biotin-His6 peptide bead counterscreen, signal decrease; Potency, µM (top dose mostly 57.1 µM), inactives show at the highest dose activity change, negative = inhibition, most hits filed as inhibitors; 25 tested, under 10 active;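 active = clear concentration-dependent signal drop in the bead assay lacking the target, so a primary-screen artifact; inconclusive = weak, partial or single-dose response; inactive = no response, so a real primary hit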
# TbPGK inh = validation of Trypanosoma brucei phosphoglycerate kinase inhibitors. shares compounds with Pol kappa inh-1. TbPGK coupled GAPDH assay, Kinase-Glo luminescence. Potency, µM (top dose mostly 57.5 µM), for inactives: at the top dose activity change, negative = inhibition, usual class: inhibitors. 79% of 500 active; note: potency is the fitted concentration of half-maximal effect; % is set by controls: 0 for no effect and ±100 for the full control effect; nearly all actives have a fitted effect of over 65% in size
# Pol iota confirm = Confirm cherry-picked inhibitors of human polymerase iota; 77% of 1,500 active; shares compounds with Pol kappa inh-1; Pol iota primer extension, TAMRA/BHQ fluorescence; Potency, µM, hits mostly inhibitors; note: potency is the fitted concentration of half-maximal effect
# Pol kappa inh-2 = confirmation of human DNA polymerase kappa inhibitors. Potency, µM, hits mostly inhibitors. 76% of 920 active. purified Pol-kappa, fluorescent strand-displacement substrate. AID 720501. shares compounds with Pol eta inh-1; note: potency is the fitted concentration of half-maximal effect
# Pol eta inh-2 = Pol eta (human) inhibition, cherry-pick confirmation. shares compounds with Pol eta inh-1. Potency, µM, most hits filed as inhibitors. 64% of 2,600 active. Pol eta primer extension, TAMRA/BHQ fluorescence, 10 min; note: potency is the fitted concentration of half-maximal effect
# * = called active by the depositor; ? = inconclusive; . = no result shown; [ ] = another dose, or the depositor's remark. A selection: hits, their analogues and other compounds. The true share with any hit is near 2.8%. Unless noted, calls come from the whole dose curve; as a rule, active = well fitted curve in the direction sought with a large enough effect; inconclusive = small, poorly fitted or top-dose-only effect, or another doubt; inactive = no such curve, though single readings can be large; an effect the other way counts as inactive or inconclusive.
SMILES,WRN helicase inh,Pol kappa inh-1,Pol beta inh-1,Pol iota inh,Pol eta inh-1,PI5P4Ka inh,others
Cc1ccc(/C=C2\C(=O)NC(=O)N(Cc3ccccc3Cl)C2=O)o1,?,?,?,25µM*,79µM*,?,
NC(=O)c1cn(C2CCCCC2)c2ccccc2c1=O,-3%,4%,0%,18%,-3%,1,
CCC(=O)Nc1cc(C(=O)O)ccc1S(=O)(=O)c1ccc(C)cc1,?,?,10µM*,?,5.6µM*,-6,Pol beta inh-2=28*;Klenow counter=-26;HIV RT counter=-14;Pol iota confirm=60*;Pol eta inh-2=19*
CCOc1ccc(NS(=O)(=O)c2ccc(Cl)c(N=Nc3c(O)[nH]c(=S)[nH]c3=O)c2)cc1Br,?,.,.,.,20µM*,?,TbPGK inh=15µM*
Oc1ccc(C[C@H]2NCCc3cc(O)c(O)cc32)cc1O,?,?,1%,79µM*,-14%,-3,Pol iota confirm=21*
Cc1ccc2c(C)c3ccc4ccccc4c3c[n+]2c1,21%[11.6 µM],40µM*,.,79µM*,?,3,Pol iota confirm=27*;Pol kappa inh-2=4.7*
N#CC(C#N)=NNc1ccc(S(N)(=O)=O)cc1,56µM*,45µM*,-6%,20µM*,13µM*,-107*,TbPGK inh=-18%;Pol kappa inh-2=?;Pol eta inh-2=67*
CC(=O)C1CCC2C3CCC4CC(C)(O)CCC4(C)C3CCC12C (stereo not given),.,13%[60.1 µM],.,.,.,.,
CCCCN1C(=O)/C(=C/c2ccc(N3CCCCCC3)cc2)C(=O)NC1=S,.,.,-16%,.,.,.,
O=C(COC(=O)c1c2c(nc3ccccc13)/C(=C/c1ccco1)CC2)NC1CCCC1,32µM*,32µM*,3.2µM*,13µM*,3.5µM*,-71*,Pol beta inh-2=25*;Klenow counter=-28;HIV RT counter=-5;POLB valid=99*;BAZ2B confirm=7.1*;BAZ2B bead ctr=?;Pol iota confirm=13*;Pol kappa inh-2=12*;Pol eta inh-2=17*
C=C(C)C(=O)Nc1cccc(C2=NOC3(C2)C[C@H](C(N)=O)N(C(=O)/C=C/C)C3)c1 (stereo not given in full),-29%[57.1 µM],?,5µM*,?,8.9µM*,-11,Pol beta inh-2=7.1*;Klenow counter=3;HIV RT counter=9;BAZ2B confirm=7.1*;BAZ2B bead ctr=-7%;Pol iota confirm=?;Pol eta inh-2=19*
Cc1ccccc1C(=O)Nc1cc(-c2ccc(Cl)cc2)nn1-c1ccccc1,.,-2%[60.1 µM],?,16%,-15%,.,
COc1ccc(OC)c(N2C(=O)/C(=C/c3ccco3)C(=O)NC2=S)c1,3.2µM*,3.5µM*,?,?,0.71µM*,-86*,
C=CCN1C(=O)/C(=C/c2ccc(Br)s2)C(=O)NC1=S,56µM*,79µM*,?,18µM*,20µM*,-94*,Pol eta inh-2=?
O=C(O)Cn1cc(C=C2C(=O)NC(=O)NC2=O)c2ccccc21,-11%,-18%,-1%,?,6%,?,
Cc1cccc(N2C(=O)/C(=C/c3ccc(CN(CCC#N)S(C)(=O)=O)o3)C(=O)NC2=S)c1,28µM*,22µM*,20µM*,8.9µM*,6.3µM*,-56*,Pol iota confirm=67*;Pol kappa inh-2=11*;Pol eta inh-2=?
Cc1ccc(/C=C2/C(=O)NC(=O)N(Cc3ccc(F)cc3)C2=O)o1,.,.,25%,.,.,.,
O=C(NCc1cccnc1)C1CCN(S(=O)(=O)c2cc([N+](=O)[O-])ccc2Cl)CC1,-7%,-19%,.,57%,-6%,1,
O=C1NC(=O)N(c2ccc(Cl)cc2)C(=O)/C1=C\c1ccc(Sc2nc3ccccc3[nH]2)o1,25µM*,20µM*,22µM*,?,18µM*,-87*,Pol iota confirm=38*;Pol kappa inh-2=15*;Pol eta inh-2=27*
ClCCN(CCCl)/C(=C\c1ccccc1)c1ccnc2ccccc12,.,5%,.,17%,.,.,
Cc1ccc2c(c1)[C@@H]1CN(C)CC[C@H]1N2,.,-1%[19.4 µM],.,.,.,.,
COC(=O)C1=C(c2ccc3ccccc3c2)C[C@@H]2CC[C@H]1N2C(=O)NCc1ccco1,-1%[11.6 µM],?,.,-28%,35µM*,-21,
CC(C)=CCCN1CCC(NC(=O)C(O)(c2ccccc2)C2CCCC2)CC1 (stereo not given),.,-4%[60.1 µM],.,.,.,.,
O=C1NC(=O)C(=Cc2ccco2)C(=O)N1,?,40µM*,.,?,8.9µM*,-84*,TbPGK inh=3.7µM*;Pol iota confirm=67*;Pol kappa inh-2=21*;Pol eta inh-2=30*
CCOC(=O)c1ccc(N=Cc2c(O)n(-c3ccc(OC)cc3)c(=S)[nH]c2=O)cc1,?,-25%,-5%,-1%,?,-1,Pol iota confirm=3.8*
C=CCN1CCc2cccc3c2C1Cc1ccc(O)c(O)c1-3 (stereo not given),.,4%[19.4 µM],8%[57.1 µM],-12%[58.9 µM],-5%[57.1 µM],.,
C=C1C(=O)O[C@@H]2C[C@@H](C)[C@@H]3C=CC(=O)[C@@]3(C)[C@@H](OC(=O)CC(=O)O[C@H]3[C@@H]4C(=C)C(=O)O[C@@H]4C[C@@H](C)[C@@H]4C=CC(=O)[C@]43C)[C@H]12,45µM*,35µM*,20µM*,4.5µM*,7.9µM*,-66*,Pol iota confirm=19*;Pol eta inh-2=17*
Cc1nc(NC(=O)c2ccccc2)sc1-c1csc(Nc2ccc(C(=O)O)cc2)n1,-9%[11.6 µM],-26%,16%,?,18µM*,?,BAZ2B confirm=28*;BAZ2B bead ctr=-17%;Pol iota confirm=42*;Pol kappa inh-2=38*;Pol eta inh-2=43*
